Screening data deposited in PubChem by The Scripps Research Institute Molecular Screening Center.
Sampled rows, rich in hits. Any-hit rate of the full collection: about 4.5%.
hcDAF-12 act: H. contortus DAF-12 nuclear receptor activators, primary screen, cell-based, luminescence, HEK293, lit1-tk-luc reporter | HEK293 hcDAF-12 lit1-tk-luc reporter; 0% DMSO, 100% Δ7-dafachronic acid | activation, % at 6.8 µM | 370,000 compounds, 1.4% hits | AID 652067, 2013;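 active means activation above the mean of all tested compounds plus 3 SD, cut at about 5.5% in these data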;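 further: 100% = response to 3 µM Δ7-dafachronic acid high control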
DAX1 inh-1: DAX1 (NR0B1) inhibitors on StAR promoter, primary screen, cell-based, luminescence, SF-1 (NR5A1), full-length DAX-1; inhibition, % at 6.8 µM; HEK293T StAR-luciferase reporter, SF-1/DAX-1 repression relief; 370,000 compounds, 1.1% hits; AID 652010, 2013;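 active means inhibition above the mean over all tested compounds plus 3 SD, cut at about 3.6% in these data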;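 further: 0% = DAX-1 cells with DMSO and 100% = cells lacking DAX-1 with DMSO; higher inhibition means more luminescence from relief of DAX-1 repression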
DAX1 inh-2: DAX1 (NR0B1) inhibitors, primary screen, cell-based, HEK293, Gal4-DAX1, luciferase luminescence; inhibition, % at 6.75 µM; 340,000 compounds, 0.99% hits; HEK293 Gal4-DAX1 luciferase reporter;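 active means inhibition above the mean over all tested compounds plus 3 SD, cut at about 4.2% in these data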;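 further: 0% = DAX1-transfected cells with DMSO and 100% = empty-vector control cells with DMSO; inhibition shows as a rise in luminescence from relieved DAX1 repression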
Target sequence (P51843 207-470 limits assumed): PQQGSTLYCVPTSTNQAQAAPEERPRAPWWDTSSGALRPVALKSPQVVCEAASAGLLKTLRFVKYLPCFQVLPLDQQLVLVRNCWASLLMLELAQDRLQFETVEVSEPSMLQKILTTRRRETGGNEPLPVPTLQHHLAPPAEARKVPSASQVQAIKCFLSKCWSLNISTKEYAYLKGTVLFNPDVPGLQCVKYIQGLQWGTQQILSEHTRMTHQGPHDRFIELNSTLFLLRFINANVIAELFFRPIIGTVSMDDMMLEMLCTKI
ssDAF-12 act: S. stercoralis DAF-12 nuclear receptor activators, primary screen, cell-based, luminescence, HEK293, GRIP1 co-expression, lit1-tk-luc | Nuclear hormone receptor DAF-12 (Strongyloides stercoralis) | HEK293 ssDAF-12/GRIP1 lit1-tk-luc reporter; % of 3 µM dafachronic acid response | activation, % at 6.8 µM | 370,000 compounds, 1% hits | AID 652126, 2013;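 active means activation above the mean over all tested compounds plus 3 SD, cut at about 0.9% in these data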;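 further: 0% = DMSO-only wells and 100% = 3 µM delta7-dafachronic acid wells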
GAA850 FXN act: FXN promoter activators, primary screen, cell-based, luciferase luminescence, HEK293 lucGAA850 | HEK293 lucGAA850 FXN promoter luciferase reporter, 24 h; percent of 10 µM SAHA response | activation, % at 6 µM | 360,000 compounds, 0.56% hits | AID 540364, 2011;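 active means activation above the average of all compounds screened plus 3 SD, cutoff fixed separately per campaign, cut at about 7.5% in these data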;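 further: 0% = DMSO wells and 100% = 10 µM SAHA wells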
hgDAF12 agonist: H. glycines DAF-12 receptor agonists, primary screen, cell-based, luminescence, HEK293, GAL4 fusion, UAS-luciferase; activation, % at 6.8 µM; 370,000 compounds, 1.8% hits; HEK293 GAL4-hgDAF12 UAS-luciferase reporter, agonist luminescence; normalized to butyrate control; Nuclear hormone receptor DAF-12 (Heterodera glycines), GAL4 fusion;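 active means activation above a cutoff set at the mean of all screened compounds plus 3 SD, cut at about 10% in these data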;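 further: 0% = DMSO wells and 100% = sodium butyrate wells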
Numbers without * were called inactive.

What do the screens show for `Nc1ncnc(Nc2ccc(F)cc2)n1`?
hcDAF-12 act: -2; DAX1 inh-1: 0; DAX1 inh-2: -1; ssDAF-12 act: -2; GAA850 FXN act: 1; hgDAF12 agonist: 0

How did C=CCn1c(N)cc(=O)nc1SCC(=O)Nc1ccc(C(=O)OCC)cc1 do in these assays?
hcDAF-12 act: -1; DAX1 inh-1: 0; DAX1 inh-2: 5.8*; ssDAF-12 act: 0; GAA850 FXN act: 0; hgDAF12 agonist: 2

What do the screens show for `CCOC(=O)C1=C(C)C(c2ccccc2O)NC(=O)N1` (stereo unspecified)?
hcDAF-12 act: -2; DAX1 inh-1: 0; DAX1 inh-2: 6.0*; ssDAF-12 act: -1; GAA850 FXN act: -3; hgDAF12 agonist: 0

What do the screens show for `COc1cccc(C#Cc2c(CO)[nH]c3ccccc23)c1`?
hcDAF-12 act: 6.2*; DAX1 inh-1: 0; DAX1 inh-2: 0; ssDAF-12 act: 1; GAA850 FXN act: 2; hgDAF12 agonist: 1

What do the screens show for `CCOC(=O)c1ccc2nc(C)c(C)nc2c1`?
hcDAF-12 act: 5.6*; DAX1 inh-1: 0; DAX1 inh-2: 0; ssDAF-12 act: -1; GAA850 FXN act: 1; hgDAF12 agonist: 4

How did COc1ccc(-c2cnn3c4c(c(C)nc23)CCN4C2CCCC2)cc1OC do in these assays?
hcDAF-12 act: -1; DAX1 inh-1: 0; DAX1 inh-2: 5.9*; ssDAF-12 act: -1; GAA850 FXN act: 5; hgDAF12 agonist: 0

Results for O=C(CCc1nc(-c2ccccc2F)no1)NCCc1cccc(F)c1 ?
hcDAF-12 act: -1; DAX1 inh-1: -1; ssDAF-12 act: -1; hgDAF12 agonist: 3

What do the screens show for `Cc1c(CC(=O)Nc2ccc(Cl)cc2)sc2ccc(Cl)cc12`?
hcDAF-12 act: 0; DAX1 inh-1: 0; DAX1 inh-2: 6.4*; ssDAF-12 act: -1; GAA850 FXN act: 2; hgDAF12 agonist: 2

How did O=C(CN1CCc2ccccc2C1)Nc1ccccc1F do in these assays?
hcDAF-12 act: -1; DAX1 inh-1: 0; DAX1 inh-2: 1; ssDAF-12 act: -1; GAA850 FXN act: 3; hgDAF12 agonist: -1

How did COc1ccccc1NC(=O)N(C)C[C@H]1Oc2ncc(Br)cc2C(=O)N([C@H](C)CO)C[C@H]1C do in these assays?
hcDAF-12 act: 2; DAX1 inh-1: -1; DAX1 inh-2: 4.7*; ssDAF-12 act: 1.1*; GAA850 FXN act: 0; hgDAF12 agonist: 5

Results for O=C(Cn1c2[n+](c3ccc(C(F)(F)F)cc31)CCCCC2)Nc1ccccc1 ?
hcDAF-12 act: 5.9*; DAX1 inh-1: 0; DAX1 inh-2: 0; ssDAF-12 act: 0; GAA850 FXN act: -1; hgDAF12 agonist: -1

What do the screens show for `O=S(=O)(c1ccc(F)cc1)N1CCN=C1SCc1cccnc1`?
hcDAF-12 act: -1; DAX1 inh-1: 1; DAX1 inh-2: 7.1*; ssDAF-12 act: -1; GAA850 FXN act: 3; hgDAF12 agonist: 1

How did COc1ccc(-c2csc(Nc3ccccn3)n2)cc1OC do in these assays?
hcDAF-12 act: 3; DAX1 inh-1: 2; DAX1 inh-2: 4.8*; ssDAF-12 act: 0.9*; GAA850 FXN act: 4; hgDAF12 agonist: 10

How did Cc1c(C(=S)Nc2ccccc2)cnn1-c1ccccc1 do in these assays?
hcDAF-12 act: -1; DAX1 inh-1: 1; DAX1 inh-2: 1; ssDAF-12 act: 0; GAA850 FXN act: 0; hgDAF12 agonist: 3

What do the screens show for `Cc1cc2ccccc2nc1-c1ccccc1F`?
hcDAF-12 act: -2; DAX1 inh-1: -2; DAX1 inh-2: 3; ssDAF-12 act: -1; GAA850 FXN act: 2; hgDAF12 agonist: 6

How did C=CCN1C(=O)[C@@H](CC(=O)N2CCN(C(=O)c3ccco3)CC2)[C@]2(C(=O)OCC)CCCCC/C=C/12 do in these assays?
hcDAF-12 act: -3; DAX1 inh-1: 0; ssDAF-12 act: -1; hgDAF12 agonist: -4

What do the screens show for `CC(=O)Nc1ccc(/C=N/Nc2nncc3ccccc23)cc1`?
hcDAF-12 act: 3; DAX1 inh-1: 1; DAX1 inh-2: 5.0*; ssDAF-12 act: 0; GAA850 FXN act: 5; hgDAF12 agonist: 9

What do the screens show for `Cc1cc(C(F)(F)Cl)n2ncc(-c3ccccn3)c2n1`?
hcDAF-12 act: 2; DAX1 inh-1: 0; DAX1 inh-2: 2; ssDAF-12 act: 1.2*; GAA850 FXN act: 1; hgDAF12 agonist: 0

How did CC(C)Cc1nnc(NC(=O)CCC(=O)Nc2ccccc2)s1 do in these assays?
hcDAF-12 act: 0; DAX1 inh-1: 3.6*; DAX1 inh-2: 0; ssDAF-12 act: -1; GAA850 FXN act: -1; hgDAF12 agonist: 6

What do the screens show for `O=C(c1cc2cc(F)ccc2[nH]1)N1CCC(Cc2ccccc2)CC1`?
hcDAF-12 act: 5; DAX1 inh-1: 0; DAX1 inh-2: 1; ssDAF-12 act: 0.9*; GAA850 FXN act: 3; hgDAF12 agonist: 1

How did COc1cccc(/C=C2\CC3(OC(=O)C4CCCCC4)CCCN2C3)c1 (stereo unspecified) do in these assays?
hcDAF-12 act: -1; DAX1 inh-1: 0; ssDAF-12 act: -1; hgDAF12 agonist: -1

What do the screens show for `CC1(C(=O)N2CCC(Oc3cccnc3)CC2)CC1`?
hcDAF-12 act: 0; DAX1 inh-1: 0; ssDAF-12 act: -1; hgDAF12 agonist: 4

What do the screens show for `CC(C)C[C@@H]1COc2cccc(N3CCSCC3)c2S(=O)(=O)N1C`?
hcDAF-12 act: 3; DAX1 inh-1: -1; ssDAF-12 act: -1; hgDAF12 agonist: 0

Results for COc1cccc(CC(=O)N(Cc2ccccc2)c2ccccc2C(=O)Nc2cc(OC)ccc2OC)c1 ?
hcDAF-12 act: -2; DAX1 inh-1: 0; ssDAF-12 act: -2; hgDAF12 agonist: 0

What do the screens show for `Cc1ccc(C(=O)Nc2nc(C)c(C)s2)o1`?
hcDAF-12 act: 4; DAX1 inh-1: 3; DAX1 inh-2: 2; ssDAF-12 act: -1; GAA850 FXN act: 3; hgDAF12 agonist: 13*

How did FC(F)(F)c1ccccc1Cc1c(-c2cccc(Br)c2)nc2c3ccccc3ccn12 do in these assays?
hcDAF-12 act: 5.8*; DAX1 inh-1: 1; ssDAF-12 act: 1.4*; hgDAF12 agonist: 9
